Source: PubChem
An excerpt weighted towards active compounds, which were near 4.2% of everything screened.
TIM10 inh: TIM10 yeast growth inhibition. S. cerevisiae TIM10 strain growth, BacTiter-Glo luminescence, 24 h. inhibition, % at 10 µM. actives 1.4% (n = 330,000);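 active means inhibition of 40% or more at the single tested concentration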;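 further: wild-type TIM10 isogenic control strain grown at permissive 25 °C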
V-ATPase pH: regulators of yeast V-ATPase proton transport | S. cerevisiae, pHLuorin cytosolic pH fluorescence | response, % at 10 µM | actives 0.37% (n = 350,000); in the data active means response mostly above about 7.3%, no sharp cut-off; inactive means mostly below about 5.4%; further: actives read high
tim10-1 inh: inhibits growth of tim10-1 mutant yeast; actives 2.2% (n = 330,000); AID 463190; S. cerevisiae tim10-1 ts strain growth, BacTiter-Glo, 24 h; inhibition, % at 20 µM;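 active means inhibition of at least 40%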;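 further: mutant grown at 25 °C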
tim23-1 inh: inhibits growth of tim23-1 mutant yeast. S. cerevisiae tim23-1 growth, BacTiter-Glo luminescence, 24 h. actives 1.3% (n = 330,000). inhibition, % at 20 µM;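 active means growth inhibition of the mutant yeast at or above 50%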;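 further: temperature-sensitive mutant grown at 25 °C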
NALP3 yeast inh: NALP3 inhibition in yeast | Yeast reconstituted NLRP3/ASC/caspase-1, beta-gal luminescence, 24 h | inhibition, % at 10 µM | actives 0.39% (n = 330,000);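 active means inhibition of 50% or more; inactive means inhibition below 50%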
NALP1 inh: inhibitors of NALP1 inflammasome in yeast; S. cerevisiae NALP1/ASC/caspase-1 growth, X-gal OD620, 72 h; inhibition, % at 10 µM; actives 0.61% (n = 280,000); in the data active means inhibition mostly above about 24%, no sharp cut-off; inactive means mostly below about 32%
TIM10 conf: confirmation of TIM10 yeast growth inhibitors | S. cerevisiae tim10 strain growth, BacTiter-Glo luminescence, 24 h | inhibition, % at 10 µM | actives 63% (n = 4,600) | shares compounds with TIM10 inh | AID 463215;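 active means inhibition of yeast growth at or above a set limit in either of two replicates at 10 µM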; further: this counterscreen used the strain with wild-type TIM10
Of the large screens only hits and unclear results are named; the others gave an inactive call (follow-up assays come after a bar, where shown).

COc1cc(C(=O)NC(C)C2CC3CCC2C3)ccc1OC(F)F (configuration not stated)	none (no result: NALP1 inh)
CC1(C(=O)OCC(=O)Nc2ccc3ccccc3c2)CC1(Cl)Cl (configuration not stated)	TIM10 inh 48 | TIM10 conf 32
CCOC(=O)C(C(=O)OCC)N(C#N)c1nc(C)cc(C)n1	none
Cc1nn(-c2ccccc2)c(Cl)c1/C=N/O	none
Fc1ccccc1NC(=S)NN(Cc1ccccc1)c1ccccc1	TIM10 inh 43.6 | TIM10 conf 37.5
CCCC(=O)N1CCN(c2ccc(NC(=O)c3cccs3)cc2Cl)CC1	TIM10 inh 46 | TIM10 conf inactive
CCOC(=O)C1CCN(C(=O)c2ccc3c(c2)NC(=O)/C(=C\c2ccc(C)cc2)S3)CC1	TIM10 inh 41.4 | TIM10 conf inactive
COc1cc(OC)c2c(=O)cc(-c3ccccc3)oc2c1	none
COc1ccc(-c2cc(C(F)F)n3ncc(C(=O)Nc4cnn(Cc5ccccc5)c4)c3n2)cc1	none (no result: V-ATPase pH)
CCC1(C)N(O)C(C)(C)C(c2ccc(F)cc2)=[N+]1[O-] (configuration not stated)	none
CC(=O)c1ccc(OC(=O)N(c2ccccc2)c2ccccc2)cc1	TIM10 inh 62.7 | TIM10 conf inactive
CN1CCN(c2ccccc2NC(=O)c2ccc([N+](=O)[O-])o2)CC1	none
COC(=O)c1[nH]c2c(c1C)C(=O)CC(c1ccc(OC)c(OC)c1)C2 (configuration not stated)	none
N=c1oc2ccccc2cc1C(=O)Nc1cccc(F)c1	TIM10 inh 40.5 | TIM10 conf inactive
COc1ccc(-c2nn(-c3ccccc3)cc2C(=O)Nc2nccs2)cc1	TIM10 inh 43 | TIM10 conf inactive
O=C(NCC1CCCO1)c1ccccc1NS(=O)(=O)c1cccs1 (configuration not stated)	none
O=C(Cc1ccc(Cl)c(Cl)c1)Nc1cccnc1	none
COc1ccc(-c2nc(SC)n(C(=O)c3ccco3)n2)cc1	TIM10 inh 42 | TIM10 conf inactive
c1ccc(/N=C2\N=C(Nc3ccccn3)c3ccccc32)nc1	TIM10 inh 46 (no result: NALP1 inh) | TIM10 conf inactive
O=[N+]([O-])c1cc2oc3c(c2c(C=NCc2ccncc2)c1O)CCCC3	none (no result: TIM10 inh, tim10-1 inh, tim23-1 inh, NALP3 yeast inh)
C/C(NC(=O)c1cccc(F)c1)=C1/C(=O)C[C@@H]2[C@H]1C2(C)C	none
NC(=O)CC(NC(=O)Cc1ccc(Cl)cc1)c1ccc(N2CCN(c3ccccn3)CC2)c([N+](=O)[O-])c1 (configuration not stated)	none
CCN(CC)c1ccc(/C=N/NC(=S)NCc2ccccc2)cc1	TIM10 inh 44.2 | TIM10 conf inactive
COc1ccccc1C(=O)NCCC(=O)N1CCN(S(=O)(=O)c2ccccc2C(F)(F)F)CC1	none (no result: NALP1 inh)
CCCC(=O)Nc1nc(C)c(-c2csc(Nc3ccccc3C)n2)s1	none
CN(C)CCN(C(=O)c1ccc2ccccc2c1)c1nc2ccc(F)cc2s1	none
COc1ccc(N(C(=O)c2ccco2)S(=O)(=O)c2ccc(F)cc2)cc1	TIM10 inh 42 | TIM10 conf inactive
CCc1ccccc1NC(=S)NCC1CCN(c2ccc(OC)cc2)C1 (configuration not stated)	TIM10 inh 40 (no result: NALP1 inh) | TIM10 conf 53
C#CCOCCOCCOCCNc1nc(N2CCN(C(=O)[C@H](CCCCN)n3cc([C@@H](N)CO)nn3)CC2)nc(N2CCN(C(=O)[C@H](Cc3cc4ccccc4[nH]3)n3cc([C@@H](N)CC(C)C)nn3)CC2)n1	TIM10 inh 94.2 (no result: V-ATPase pH) | TIM10 conf inactive
O=C(N/N=C/c1cccc(OC(=O)c2ccco2)c1)c1ccc(F)cc1	TIM10 inh 41.3 | TIM10 conf 32.0
CCN1C(=O)/C(=C/c2ccc(C)s2)NC1=S	TIM10 inh 41 | TIM10 conf inactive
Oc1ccccc1-c1ccn[nH]1	none (no result: NALP1 inh)
O=C(Nc1ccc2ccccc2c1)C(c1ccccc1)C1CCCC1 (configuration not stated)	TIM10 inh 44.0 | TIM10 conf inactive
CN1/C(=C\C(=O)COC(=O)c2ccc([N+](=O)[O-])o2)C(C)(C)c2ccccc21	TIM10 inh 65.4 | TIM10 conf 75.0
O=C1CC(N2CCN(c3ccccn3)CC2)C(=O)N1CC(c1ccccc1)c1ccccc1 (configuration not stated)	TIM10 inh 42.3 | TIM10 conf inactive
CCOC(=O)C1CCN(S(=O)(=O)c2ccc3c(c2)CC(C)N3C(=O)C2CC2)CC1 (configuration not stated)	TIM10 inh 40 | TIM10 conf 49
COc1ccc2[nH]c3c(c2c1)CCNC3c1ccc([N+](=O)[O-])o1 (configuration not stated)	TIM10 inh 41 | TIM10 conf 54
CC(C)Cn1cc(C(=O)N2CCN(c3ccccn3)CC2)c2c3ccccc3n(C)c2c1=O	TIM10 inh 44 | TIM10 conf inactive
CC(=O)Nc1ccc(NC(=O)COC(=O)/C(=C/c2ccccc2)n2nnnc2C)cc1	none
Cc1ccccc1OCC(O)Cn1c(N2CCN(c3ccccc3)CC2)nc2c1c(=O)[nH]c(=O)n2C (configuration not stated)	none
CCOC(=O)C1=C(C)NC2=C(C(=O)c3ccccc32)C1c1ccc([N+](=O)[O-])o1 (configuration not stated)	TIM10 inh 49 | TIM10 conf 40
CC(C)OCCCNC(=O)Cc1ccc(Br)cc1	none
Cc1c(NC(=O)c2ccc(-c3ccc([N+](=O)[O-])cc3Cl)o2)c(=O)n(-c2ccccc2)n1C	none
COc1ccc(C(=O)/C=C/C(=O)N(Cc2ccc(F)cc2)C(C(=O)NC2CCCCC2)c2ccncc2)c(O)c1 (configuration not stated)	TIM10 inh 44.1 | TIM10 conf inactive
COc1ccc(Cn2c(=O)oc3ccc(C)cc32)cc1	TIM10 inh 97.3 | TIM10 conf inactive
Cc1c(C(=O)OC2CCCCC2)[nH]c2c1C(=O)CC(C)(C)C2	TIM10 inh 96 | TIM10 conf inactive
C=CCNC(=S)N/N=C/c1ccc(C(F)(F)F)cc1	TIM10 inh 40 | TIM10 conf inactive
Brc1ccc(CSc2nnc(-c3cnccn3)n2Cc2ccco2)cc1	TIM10 inh 45 | TIM10 conf inactive
COc1cnc(-c2ccccn2)nc1Oc1ccc(Cl)c2ccccc12	TIM10 inh 53 | TIM10 conf 41
CC(c1ccco1)N(C(=O)c1ccccc1NS(=O)(=O)c1cc([N+](=O)[O-])ccc1Cl)c1ccccn1 (configuration not stated)	TIM10 inh 45.1 | TIM10 conf 33.5
CC(=O)N1N=C(c2cccc([N+](=O)[O-])c2)OC1(C)c1cccs1 (configuration not stated)	none
Cc1cccc(C(=O)NCCNc2nc3cc(C)c(C)cc3cc2C)c1	TIM10 inh 45 | TIM10 conf 39
CC1=NN(c2ccccc2)C(=O)/C1=C\C=C\c1ccccc1	TIM10 inh 54.1 | TIM10 conf 38.1
Oc1cccc2c(NC(=S)Nc3ccc(SC(F)F)cc3)cccc12	TIM10 inh 52 | TIM10 conf 42
Cn1c(SCC(=O)Nc2cc(C(C)(C)C)nn2-c2ccccc2)nc2ccccc21	TIM10 inh 43 | TIM10 conf inactive
